According to PubChem BioAssay (Tox21):
Records with an inconclusive call do not appear. Where a call stands in place of a potency, no number is given. Calls of active or inactive are those of the source. The call rests on the fitted dose curve; in most records, active means well fitted inhibition curve with a large enough effect in the repeat runs; inconclusive means weak or mixed curves; inactive means no such curve, though single readings can be large or run the other way.

Biological target: Cytochrome P450 3A4 (Homo sapiens) (UniProt P08684)
Assay: Cytochrome P450 Family 3 Subfamily A Member 4 (CYP3A4) small molecule antagonists: luciferase reporter qHTS assay (AID 1671201); further: nearly all actives have a fitted effect of over 50% in size
Settings: P450-Glo CYP3A4 enzyme, luciferin luminescence, 1 h; series mostly up to 115 µM
Procedure, shortened: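 Enzyme and proluciferin substrate are mixed with test chemicals for 10 min, then NADPH regeneration system drives turnover for 1 h at room temperature. A detection reagent halts the reaction; luminescence after 20 min gives relative activity.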
Potency means the concentration at half of the fitted maximal effect.

Cytochrome P450 3A4 (Homo sapiens), sequence (P08684 whole entry, looked up): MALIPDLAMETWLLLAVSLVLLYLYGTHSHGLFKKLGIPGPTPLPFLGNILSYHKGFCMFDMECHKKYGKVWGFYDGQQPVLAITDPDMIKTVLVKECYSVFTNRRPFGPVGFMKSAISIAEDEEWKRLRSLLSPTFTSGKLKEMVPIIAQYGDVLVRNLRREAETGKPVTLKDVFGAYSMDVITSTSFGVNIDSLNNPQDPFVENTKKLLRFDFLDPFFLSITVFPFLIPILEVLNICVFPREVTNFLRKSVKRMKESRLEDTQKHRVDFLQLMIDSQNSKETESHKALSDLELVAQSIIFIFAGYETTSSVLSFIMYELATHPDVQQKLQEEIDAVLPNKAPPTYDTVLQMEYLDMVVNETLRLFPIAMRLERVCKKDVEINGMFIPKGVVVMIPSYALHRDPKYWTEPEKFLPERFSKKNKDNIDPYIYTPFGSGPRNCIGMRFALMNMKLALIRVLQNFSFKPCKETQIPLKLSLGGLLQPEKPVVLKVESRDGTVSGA

Row | Structure (SMILES) | Potency
1 | CC(C)(c1ccc(Oc2ccc3c(c2)C(=O)OC3=O)cc1)c1ccc(Oc2ccc3c(c2)C(=O)OC3=O)cc1 | inactive
2 | CNC(=O)NC | inactive
3 | Nc1ccnc(=O)[nH]1 | inactive
4 | Cc1ccccc1C | inactive
5 | CC(C)c1ccccc1O | inactive
6 | CC(C)(C)c1ccc(C=O)cc1 | inactive
7 | CCCCC[Si](OCC)(OCC)OCC | 12.6 µM (active)
8 | C=CC(C)(O)CC/C=C(\C)CC (centres undefined) | 22.5 µM (active)
9 | CCCCC(C)C(=O)O (centres undefined) | inactive
10 | C[N+](C)(C)CC(O)CCl (centres undefined) | inactive
11 | CC(C)CCCC(C)CC=O (centres undefined) | inactive
12 | Cc1ccccc1OCC1CO1 (centres undefined) | inactive
13 | CC(C)C(=O)c1ccccc1 | inactive
14 | COCCOCCOCCOC | inactive
15 | CCC(=O)c1ccc(O)cc1 | inactive
16 | O=C(c1ccc2c(c1)C(=O)OC2=O)c1ccc2c(c1)C(=O)OC2=O | inactive
17 | CCCCC(CC)COC(=O)c1ccccc1 (centres undefined) | inactive

Row | Structure (SMILES) | Potency
18 | CCCOC(=O)CCCCC(=O)OCCC | inactive
19 | CC(C)=CC(C)(C)C | inactive
20 | CN(C)CCOCCN(C)CCO | inactive
21 | O=CN1CCOCC1 | inactive
22 | CNC(=O)C(c1ccccc1)c1ccccc1 | inactive
23 | CCCC(C)CC (centres undefined) | inactive
24 | C=C[C@@H](C)CCC=C(C)C | inactive
25 | O=S(=O)(O)CCO | inactive
26 | O=C(O)c1c(Cl)ccc(Cl)c1Cl | inactive
27 | C=C(C)C(=O)OC1CC(C)CC(C)(C)C1 (centres undefined) | inactive
28 | CCC1COC(=O)O1 (centres undefined) | inactive
29 | C/C=C(\C)C(=O)OCC/C=C\CC | inactive
30 | CCC(O)C(C)(C)C (centres undefined) | inactive
31 | O=P(O)(O)OCC(O)CO (centres undefined) | inactive
32 | CCC(C)N (centres undefined) | inactive
33 | CC(=O)/C=C/c1ccco1 | inactive
34 | C[C@H](CCC(=O)O)[C@H]1CC[C@H]2[C@@H]3[C@H](O)C[C@@H]4C[C@H](O)CC[C@]4(C)[C@H]3C[C@H](O)[C@]12C | inactive
